Measured values as given in PubChem BioAssay (NCATS).
Inconclusive results are not listed. Some of the results follow. Activity calls are given as the source filed them. Unless noted, calls come from the whole dose curve; as a rule, active = well fitted curve in the direction sought with a large enough effect; inconclusive = small, poorly fitted or top-dose-only effect, or another doubt; inactive = no such curve, though single readings can be large; an effect the other way counts as inactive or inconclusive.

Columns and labels:
[1] = biological target: Tumor susceptibility gene 101 protein (Homo sapiens) (UniProt Q99816); assay: qHTS Assay for Iinhibitors of HIV-1 Budding by Blocking the Interaction of PTAP/TSG101: Hit Validation (AID 651600); note: nearly all actives have a fitted effect of over 70% in size; note: potency is the fitted concentration of half-maximal effect; for activity change, negative = inhibition: % is set by controls: 0 for no effect and ±100 for the full control effect
Sequence of Tumor susceptibility gene 101 protein (Homo sapiens) (Q99816 whole entry, looked up, the tested form may be a part): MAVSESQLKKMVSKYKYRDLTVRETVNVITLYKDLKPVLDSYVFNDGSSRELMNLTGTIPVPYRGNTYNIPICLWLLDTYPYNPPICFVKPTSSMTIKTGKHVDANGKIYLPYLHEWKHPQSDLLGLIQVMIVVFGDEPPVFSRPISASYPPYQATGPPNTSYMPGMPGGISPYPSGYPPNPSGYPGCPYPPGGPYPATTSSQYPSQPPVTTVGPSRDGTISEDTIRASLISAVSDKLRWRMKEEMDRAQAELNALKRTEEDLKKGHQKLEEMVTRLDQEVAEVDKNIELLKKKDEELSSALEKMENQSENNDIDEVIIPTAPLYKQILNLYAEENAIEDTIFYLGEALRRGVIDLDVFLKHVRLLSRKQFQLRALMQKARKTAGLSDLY
Outline: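 FITC-PTAP peptide (50 nM final) binding to Tsg101 binding domain (10 uM final) was measured by polarization after 20 min at r.t. with compounds, in 10 mM HEPES pH 7.5 buffer with 0.15 M NaCl and 0.01% Tween 20.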

[2] = biological target: Rap guanine nucleotide exchange factor 3 (Homo sapiens) (UniProt O95398); assay: Confirmatory qHTS for agonist of cAMP-regulated guanine nucleotide exchange factor 3 (EPAC1) (AID 1645881);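 note: EPAC1 catalysed release of BODIPY-GDP from Rap1B seen as fluorescence loss; 100% = effect of cAMP agonist control; nearly all actives have a fitted effect of over 75% in size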
Sequence of Rap guanine nucleotide exchange factor 3 (Homo sapiens) (O95398 whole entry, looked up): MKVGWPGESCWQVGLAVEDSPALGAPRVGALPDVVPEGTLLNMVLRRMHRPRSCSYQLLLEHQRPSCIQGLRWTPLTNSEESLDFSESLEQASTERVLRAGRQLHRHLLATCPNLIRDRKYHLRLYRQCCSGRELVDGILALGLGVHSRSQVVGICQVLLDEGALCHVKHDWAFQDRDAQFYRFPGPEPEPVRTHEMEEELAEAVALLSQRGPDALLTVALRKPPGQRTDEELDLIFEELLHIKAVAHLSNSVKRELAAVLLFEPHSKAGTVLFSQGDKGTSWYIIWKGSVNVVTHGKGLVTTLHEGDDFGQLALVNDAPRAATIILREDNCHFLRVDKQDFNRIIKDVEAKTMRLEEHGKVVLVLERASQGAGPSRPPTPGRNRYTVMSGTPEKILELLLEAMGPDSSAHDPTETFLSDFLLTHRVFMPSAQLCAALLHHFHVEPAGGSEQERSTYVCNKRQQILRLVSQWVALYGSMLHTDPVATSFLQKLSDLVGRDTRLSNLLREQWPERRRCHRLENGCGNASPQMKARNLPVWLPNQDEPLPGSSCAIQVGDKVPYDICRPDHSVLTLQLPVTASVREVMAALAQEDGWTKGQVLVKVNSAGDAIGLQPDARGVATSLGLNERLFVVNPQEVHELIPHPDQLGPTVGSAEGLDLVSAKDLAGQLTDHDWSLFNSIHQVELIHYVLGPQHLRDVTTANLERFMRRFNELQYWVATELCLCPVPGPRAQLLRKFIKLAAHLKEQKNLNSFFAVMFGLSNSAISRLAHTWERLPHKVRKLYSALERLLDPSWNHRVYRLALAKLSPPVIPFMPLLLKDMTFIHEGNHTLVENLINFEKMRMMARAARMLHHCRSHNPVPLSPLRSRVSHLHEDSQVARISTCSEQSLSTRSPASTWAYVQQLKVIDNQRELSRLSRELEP

[3] = biological target: Rap guanine nucleotide exchange factor 4 (Homo sapiens) (UniProt Q8WZA2); assay: Confirmatory qHTS for agonist of cAMP-regulated guanine nucleotide exchange factor 4 (EPAC2) (AID 1645884);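 note: nucleotide exchange releases bodipy-GDP from Rap1 and this lowers its fluorescence; % is set by controls: 0 for no effect and ±100 for the full control effect; nearly all actives have a fitted effect of over 65% in size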
Sequence of Rap guanine nucleotide exchange factor 4 (Homo sapiens) (Q8WZA2 whole entry, looked up): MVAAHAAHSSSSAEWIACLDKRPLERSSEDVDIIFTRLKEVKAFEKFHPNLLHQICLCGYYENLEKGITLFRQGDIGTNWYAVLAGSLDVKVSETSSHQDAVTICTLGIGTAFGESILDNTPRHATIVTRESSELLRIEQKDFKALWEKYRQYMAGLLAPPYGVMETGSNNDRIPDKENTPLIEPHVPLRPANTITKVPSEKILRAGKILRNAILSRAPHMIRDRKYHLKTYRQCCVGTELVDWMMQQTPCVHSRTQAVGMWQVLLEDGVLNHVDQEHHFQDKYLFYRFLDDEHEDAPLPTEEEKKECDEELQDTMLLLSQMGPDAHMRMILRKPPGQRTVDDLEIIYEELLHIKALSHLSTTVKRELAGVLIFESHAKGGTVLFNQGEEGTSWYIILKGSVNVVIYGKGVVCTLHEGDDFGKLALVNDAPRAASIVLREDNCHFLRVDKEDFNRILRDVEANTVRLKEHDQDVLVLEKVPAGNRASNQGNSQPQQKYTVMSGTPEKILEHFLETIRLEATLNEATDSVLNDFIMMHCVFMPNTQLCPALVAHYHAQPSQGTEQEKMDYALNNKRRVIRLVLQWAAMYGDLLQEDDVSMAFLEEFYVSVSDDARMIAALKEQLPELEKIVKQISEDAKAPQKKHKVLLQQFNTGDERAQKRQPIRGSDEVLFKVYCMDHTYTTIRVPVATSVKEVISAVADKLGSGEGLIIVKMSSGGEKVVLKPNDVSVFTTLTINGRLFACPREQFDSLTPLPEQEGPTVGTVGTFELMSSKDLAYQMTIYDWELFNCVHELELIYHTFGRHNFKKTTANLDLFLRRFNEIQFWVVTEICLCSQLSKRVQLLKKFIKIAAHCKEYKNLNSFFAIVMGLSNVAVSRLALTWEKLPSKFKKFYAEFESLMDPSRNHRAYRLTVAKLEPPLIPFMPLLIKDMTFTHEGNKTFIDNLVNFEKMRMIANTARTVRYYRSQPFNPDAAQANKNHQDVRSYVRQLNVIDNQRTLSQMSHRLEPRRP

[4] = biological target: Rap guanine nucleotide exchange factor 4 (Homo sapiens) (UniProt Q8WZA2); assay: Confirmatory qHTS for antagonist of cAMP-regulated guanine nucleotide exchange factor 4 (EPAC2) (AID 1645885); note: nearly all actives have a fitted effect of over 25% in size; note: potency is the fitted concentration of half-maximal effect
[5] = biological target: Rap guanine nucleotide exchange factor 3 (Homo sapiens) (UniProt O95398); assay: Counterscreen qHTS for antagonist of cAMP-regulated guanine nucleotide exchange factor 3 (EPAC1) (AID 1645888);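 note: fluorescence loss as bound BODIPY-GDP is released from Rap1B; % of control where 0% means no effect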
Outline: (§1)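 Rap1B–BODIPY-GDP (250 nM) with 50 uM GDP; compounds pin-transferred to 9.74 nM–152 uM final (activator) or from 7.32 nM upwards (inhibitor). Fluorescence Ex/Em 480/540 nm read at 5 and 30 min, then after adding cAMP or buffer, at room temperature.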

[6] = biological target: Rap guanine nucleotide exchange factor 3 (Homo sapiens) (UniProt O95398); assay: Counterscreen qHTS for agonist of cAMP-regulated guanine nucleotide exchange factor 3 (EPAC1) (AID 1645889); note: % of control where 0% means no effect; nearly all actives have a fitted effect of over 40% in size
Outline: as §1

[7] = qHTS for Inhibitors of Plasmodium falciparum (GB4) proliferation (AID 504315);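 note: 0% = DMSO vehicle and -100% = 0.29 µM artemisinin control; nearly all actives have a fitted effect of over 50% in size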
Outline: (§2)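 Parasite growth measured as SYBR Green DNA fluorescence (ex 485, em 535 nm) after overnight lysis following 72 h culture at 37 °C, 0.3% parasitemia, 2.5% hematocrit. Values normalized against DMSO and 0.29 uM artemisinin controls, with plate-stack correction.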

[8] = qHTS for Inhibitors of Plasmodium falciparum (CP250) proliferation (AID 504320);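 note: plate controls were DMSO vehicle for no effect and 0.29 µM artemisinin control for full effect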
Outline: as §2

[9] = AP1 Signaling Pathway (AID 357; active = well fitted curve in either direction with a large enough effect, not every such curve was filed as active; note: % is set by controls: 0 for no effect and ±100 for the full control effect); conditions: ME-180 (cervical carcinoma) AP-1-bla reporter, EGF-induced, beta-lactamase ratio, 5 h; at 7.69 µM (top of the series) unless noted
Outline: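 AP-1-bla ME-180 cells with beta-lactamase reporter under AP-1 response element, stimulated with EC50 EGF; compounds titrated, 5 hours at 37 degrees Celsius. CCF4 read at 460/530 nm ratio; positive and negative modulators judged by AC50.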

[10] = NFAT Signaling Pathway (AID 444; active = well fitted curve in either direction with a large enough effect, not every such curve was filed as active;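 note: carbachol stimulus at about its EC50 of 1 µM final; % is set by controls: 0 for no effect and ±100 for the full control effect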); conditions: Jurkat NFAT-bla M1, carbachol, beta-lactamase ratio, 5 h; at 7.69 µM (top of the series) unless noted
Outline: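 Jurkat cells with NFAT-driven β-lactamase reporter and co-expressed M1 receptor, stimulated with carbachol (final 1 uM, ~EC50), compound titration, 5 h at 37 °C. CCF4 loaded 1 h at RT; 460/530 nm ratio gave %activity and AC50.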

[11] = Stat Signaling Pathway (AID 446; active = well fitted curve in either direction with a large enough effect, not every such curve was filed as active;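 note: ME-180 cervical cancer cells given 40 pM IL-6 alongside compound; SIE-controlled beta-lactamase reporter measured as 460/530 nm FRET emission ratio; % is set by controls: 0 for no effect and ±100 for the full control effect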)
Outline: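 Compound effects on IL-6-induced STAT reporter activity were measured in ME-180 cells. After overnight culture, cells were co-treated with 40 pM IL-6 for 5 hrs before beta-lactamase substrate loading at room temperature.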

[12] = biological target: Glucocorticoid receptor (Homo sapiens) (UniProt P04150); assay: GR-GFP Redistribution (AID 450;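 active = compounds whose dose series gives a full or clear partial fitted curve of increased nuclear translocation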; note: potency is the fitted concentration of half-maximal effect); conditions: U2OS GR-GFP nuclear translocation, laser cytometry, 2 h
Sequence of Glucocorticoid receptor (Homo sapiens) (P04150 whole entry, looked up): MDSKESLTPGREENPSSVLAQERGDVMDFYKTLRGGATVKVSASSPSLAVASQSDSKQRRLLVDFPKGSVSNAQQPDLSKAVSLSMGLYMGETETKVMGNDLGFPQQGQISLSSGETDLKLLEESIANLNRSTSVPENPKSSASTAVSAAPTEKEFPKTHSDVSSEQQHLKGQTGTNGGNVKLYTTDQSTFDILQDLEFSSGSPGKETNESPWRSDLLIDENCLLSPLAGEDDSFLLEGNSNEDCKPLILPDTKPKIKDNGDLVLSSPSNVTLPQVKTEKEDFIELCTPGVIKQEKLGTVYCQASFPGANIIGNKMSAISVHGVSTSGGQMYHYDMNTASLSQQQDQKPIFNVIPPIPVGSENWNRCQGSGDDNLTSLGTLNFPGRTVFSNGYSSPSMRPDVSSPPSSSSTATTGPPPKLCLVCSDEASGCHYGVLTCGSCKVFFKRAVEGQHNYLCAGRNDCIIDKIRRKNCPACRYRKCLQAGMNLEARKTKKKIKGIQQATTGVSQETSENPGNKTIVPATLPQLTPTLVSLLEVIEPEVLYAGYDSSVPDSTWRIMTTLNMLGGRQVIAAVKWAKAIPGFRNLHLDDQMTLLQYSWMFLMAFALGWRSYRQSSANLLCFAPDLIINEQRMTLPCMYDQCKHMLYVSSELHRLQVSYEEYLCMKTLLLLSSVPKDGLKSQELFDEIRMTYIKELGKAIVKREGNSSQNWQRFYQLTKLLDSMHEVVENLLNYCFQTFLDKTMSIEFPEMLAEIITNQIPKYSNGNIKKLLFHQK

[13] = biological target: Lethal(3)malignant brain tumor-like protein 1 (Homo sapiens) (UniProt Q9Y468); assay: qHTS Assay for the Inhibitors of L3MBTL1: Hit Validation (AID 540279); conditions: L3MBTL1 methyl-lysine binding inhibition, biochemical qHTS; note: potency is the fitted concentration of half-maximal effect; nearly all actives have a fitted effect of over 70% in size
Sequence of Lethal(3)malignant brain tumor-like protein 1 (Homo sapiens) (Q9Y468 whole entry, looked up): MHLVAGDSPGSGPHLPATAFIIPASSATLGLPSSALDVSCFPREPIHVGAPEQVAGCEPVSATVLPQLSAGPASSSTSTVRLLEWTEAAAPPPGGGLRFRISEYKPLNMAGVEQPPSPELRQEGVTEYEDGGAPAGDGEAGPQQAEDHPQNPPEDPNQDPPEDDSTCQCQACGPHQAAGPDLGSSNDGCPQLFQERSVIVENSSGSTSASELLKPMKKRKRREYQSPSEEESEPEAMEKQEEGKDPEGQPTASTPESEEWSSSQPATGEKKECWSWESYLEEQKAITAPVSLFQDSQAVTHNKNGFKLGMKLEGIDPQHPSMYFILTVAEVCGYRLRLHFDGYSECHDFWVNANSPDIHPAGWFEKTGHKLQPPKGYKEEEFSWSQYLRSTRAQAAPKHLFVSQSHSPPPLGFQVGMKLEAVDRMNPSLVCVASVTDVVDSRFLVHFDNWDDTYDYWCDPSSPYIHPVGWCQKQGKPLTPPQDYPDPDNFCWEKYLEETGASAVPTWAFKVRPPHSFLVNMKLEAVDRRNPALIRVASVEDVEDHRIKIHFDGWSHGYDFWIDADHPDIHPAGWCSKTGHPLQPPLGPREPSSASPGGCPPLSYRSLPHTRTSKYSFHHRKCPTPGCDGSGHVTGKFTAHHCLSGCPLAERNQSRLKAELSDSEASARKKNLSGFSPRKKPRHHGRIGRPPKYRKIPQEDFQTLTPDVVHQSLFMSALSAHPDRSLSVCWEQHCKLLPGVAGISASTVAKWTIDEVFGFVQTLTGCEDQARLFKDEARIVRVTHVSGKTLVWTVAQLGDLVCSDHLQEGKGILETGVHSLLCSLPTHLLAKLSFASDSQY
Outline: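 L3MBTL1 (50 nM final) preformed 30 min with biotinylated H3(1-15)K9me1 peptide (75 nM), then compound 30 min at room temperature. Streptavidin donor and nickel chelate acceptor AlphaScreen beads (10 ug/mL each final) added for 30 min before read.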

[14] = qHTS Assay for the Inhibitors of L3MBTL1: Hit Validationin AlphaScreen Counterscreen (AID 602224); note: 0% is about no effect
Outline: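 AlphaScreen signal was read after compounds, 1 nM biotin-His6 peptide and 10 ug/mL each of streptavidin donor and nickel acceptor beads incubated 30 min at room temperature in darkness, following a 15 min compound–peptide preincubation.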

CCN(CC)c1nc2ccccc2nc1C(C#N)C(=O)NCCc1ccccc1 (configuration not stated)
active: Potency [1] 6.51 µM | Potency [4] 84.9 µM
inactive: Potency [2] | Potency [3] | Potency [5]

COc1ccc2nc(N3CCCC3)c(C#N)cc2c1
inactive: Potency [1] | Potency [2] | activation [3] 3.12% [at 17.1 µM, percent relative to cAMP agonist control] | Potency [4] | activity change, negative = inhibition [5] -11.6% [at 30.8 µM]

O=C1/C(=C/c2ccco2)Oc2c1ccc(O)c2CN1CCCCC1
inactive: Potency [2] | Potency [3] | Potency [5] | Potency [6]
active: Potency [1] 32.6 µM | Potency [4] 84.9 µM

CC1(OC(=O)C2CCCC2)C(=O)C=C2C=C(c3ccsc3)N(Cc3ccco3)C=C2C1=O (configuration not stated)
inactive: outcome [7] | outcome [8] | Potency [2] | Potency [3] | Potency [4] | Potency [5]

CC(C)OC(=O)C(C#N)c1nc2ccccc2nc1N1CCCC1 (configuration not stated)
inactive: activity change, negative = inhibition [9] 8.73% [at 17.2 µM] | activity change, negative = inhibition [10] -13.2% [at 17.2 µM] | outcome [11] | Potency [12] > 20.6 µM | Potency [2] | activation [3] 3.69% [at 17.1 µM, percent relative to cAMP agonist control] | Potency [4] | activity change, negative = inhibition [5] -19.9% [at 30.8 µM] | activation [6] 3.58% [at 30.8 µM]

CCN(C(=O)c1noc2c1COc1ccc(C)cc1-2)c1cccc(C)c1
inactive: Potency [2] | Potency [3] | Potency [4] | Potency [5] | Potency [6]

Cc1ccc(/C=C/C(=O)Nc2ccc([N+](=O)[O-])c(NC(=O)/C=C/c3ccc(C)o3)c2)o1
active: Potency [13] 3.77 µM
inactive: outcome [14] | Potency [2] | activation [3] 6% [at 17.1 µM, percent relative to cAMP agonist control] | Potency [4] | activity change, negative = inhibition [5] 4.14% [at 30.8 µM] | activation [6] 27.5% [at 30.8 µM]

CC1(C)Cc2c(C#N)c(N3CCN(C(=O)c4ccco4)CC3)nc(-c3ccco3)c2CS1
inactive: Potency [12] > 20.6 µM | Potency [2] | Potency [3] | Potency [4] | Potency [5] | Potency [6]

CC(C)(C)NC(=O)COC(=O)c1c2c(nc3ccccc13)CCC2
inactive: Potency [2] | activation [3] 2.28% [at 17.1 µM, percent relative to cAMP agonist control] | Potency [4] | activity change, negative = inhibition [5] -10.2% [at 30.8 µM] | activation [6] 16.3% [at 30.8 µM]

Cc1cccc(C)c1-n1cccc1/C=C1\SC(=S)N(c2cccc(C(=O)O)c2)C1=O
inactive: Potency [2] | Potency [3] | Potency [4] | Potency [5] | Potency [6]

Oc1ccc(NCc2ccc(OCc3ccccc3)cc2)cc1
inactive: Potency [2] | Potency [3] | Potency [4] | Potency [5] | activation [6] 16.4% [at 30.8 µM]

CC(Oc1ccc(Cl)cc1)C(=O)Nc1sccc1C(N)=O (configuration not stated)
inactive: Potency [2] | activation [3] 0.0366% [at 17.1 µM, percent relative to cAMP agonist control] | Potency [4] | activity change, negative = inhibition [5] -14.6% [at 30.8 µM] | activation [6] 24.1% [at 30.8 µM]

CCC(C)(C)c1ccc(OCC(=O)N(C)C)c(C(C)(C)CC)c1
inactive: Potency [2] | Potency [3] | Potency [6]
active: Potency [4] 67.5 µM

Nc1ccc(N2CCCCC2)c2nonc12
inactive: Potency [2] | activation [3] -6.41% [at 17.1 µM, percent relative to cAMP agonist control] | Potency [4] | activation [6] 6.94% [at 30.8 µM]

NC(CSC(c1ccccc1)(c1ccccc1)c1cccc2ccccc12)C(=O)O (configuration not stated)
inactive: Potency [2] | activation [3] -1.78% [at 17.1 µM, percent relative to cAMP agonist control] | Potency [4] | activation [6] 5.6% [at 30.8 µM]

FC(F)(F)c1cccc(CN2CCC(c3cc(-c4cccs4)n[nH]3)CC2)c1
inactive: Potency [2] | Potency [3] | Potency [4] | Potency [6]

COCOCCn1cc(CN2CCS(=O)(=O)N(Cc3ccc(-c4ccc(OC)cc4)cc3)C(CC(C)C)C2=O)nn1 (configuration not stated)
inactive: Potency [2] | Potency [3] | Potency [4] | Potency [6]

Cc1ccc(N=Cc2cc3c(cc2[N+](=O)[O-])OCO3)cc1[N+](=O)[O-]
inactive: Potency [2] | activation [3] -8.35% [at 17.1 µM, percent relative to cAMP agonist control] | Potency [4] | activation [6] -2.33% [at 30.8 µM]

CCCCOC(=O)C1=C(C)Nc2nnnn2C1c1ccccc1Cl (configuration not stated)
inactive: Potency [2] | Potency [3] | Potency [4] | Potency [6]

COc1cc(/C=C2\SC(=O)N(CC(=O)Nc3ccc(C)cc3)C2=O)cc(Cl)c1OCC(=O)O
inactive: Potency [2] | Potency [3] | Potency [4] | Potency [6]

COc1ccc2sc(-c3ccc(SC)cc3)c(C#CC(C)(C)O)c2c1
inactive: Potency [2] | Potency [3] | Potency [4] | Potency [6]

Cc1cc(C)nc(SCC(=O)c2ccc(C)c(C)c2)n1
inactive: Potency [2] | Potency [3] | Potency [6]
active: Potency [4] 13.5 µM

O=C(COC(=O)c1cccc(NS(=O)(=O)c2ccc(F)c(F)c2)c1)NC(=O)NC1CCCC1
inactive: Potency [2] | Potency [3] | Potency [4] | Potency [6]

COc1cccc(S(=O)(=O)Nc2ccc3c(c2)[C@@H]2C[C@@H](CC(=O)NCc4ccc(Cl)cc4)O[C@@H](CO)[C@@H]2O3)c1
inactive: Potency [2] | Potency [3] | Potency [4] | Potency [6]
